# Measurements: paper PMC11006913
# Positions count from the first letter of the chain named.
# What was measured:
# Test in all cases: PBM; 200 nM protein, PBS
# Details in all cases: dsDNA, one strand shown
# [1] = molecular target: PITX2 (Homo sapiens, UniProt Q99697 72-157)
# [2] = molecular target: PROP1 (Homo sapiens, UniProt O75360 56-141)
# [3] = molecular target: PROP1 (Homo sapiens, UniProt O75360 56-141, R99H)
# [4] = molecular target: PROP1 (Homo sapiens, UniProt O75360 56-141, F88S)
# Chain of PROP1 (Homo sapiens, UniProt O75360 56-141, F88S) (O75360 56-141 F88S): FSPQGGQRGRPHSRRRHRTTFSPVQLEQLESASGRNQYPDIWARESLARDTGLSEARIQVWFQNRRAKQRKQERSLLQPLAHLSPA
# [5] = molecular target: NKX3-2 (Homo sapiens, UniProt P78367 192-278, P234S)
# Chain of NKX3-2 (Homo sapiens, UniProt P78367 192-278, P234S) (P78367 192-278 P234S): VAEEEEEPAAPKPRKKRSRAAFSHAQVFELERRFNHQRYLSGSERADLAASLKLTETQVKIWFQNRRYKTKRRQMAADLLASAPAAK
# [6] = molecular target: NKX3-2 (Homo sapiens, UniProt P78367 192-278)
# Chain of NKX3-2 (Homo sapiens, UniProt P78367 192-278) (P78367 192-278): as the sequence (P78367 192-278 P234S) above, with S43P counted along it
# [7] = molecular target: T1, NKX2-6 (Homo sapiens, UniProt A6NCS4 118-204, R150C)
# T1 sequence: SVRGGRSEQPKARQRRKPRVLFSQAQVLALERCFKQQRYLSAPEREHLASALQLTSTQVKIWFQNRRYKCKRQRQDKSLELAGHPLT
# [8] = molecular target: ALX1 (Homo sapiens, UniProt Q15699 118-204, L144V)
# Chain of ALX1 (Homo sapiens, UniProt Q15699 118-204, L144V) (Q15699 118-204 L144V): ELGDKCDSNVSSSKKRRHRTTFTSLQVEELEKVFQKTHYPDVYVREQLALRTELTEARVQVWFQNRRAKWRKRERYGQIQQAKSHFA
# [9] = molecular target: ALX1 (Homo sapiens, UniProt Q15699 118-204, L144R)
# Chain of ALX1 (Homo sapiens, UniProt Q15699 118-204, L144R) (Q15699 118-204 L144R): as the sequence (Q15699 118-204 L144V) above, with V27R counted along it
# [10] = molecular target: ALX1 (Homo sapiens, UniProt Q15699 118-204)
# Chain of ALX1 (Homo sapiens, UniProt Q15699 118-204) (Q15699 118-204): as the sequence (Q15699 118-204 L144V) above, with V27L counted along it
# [11] = molecular target: HOXA7 (Homo sapiens, UniProt P31268 116-202)
# Chain of HOXA7 (Homo sapiens, UniProt P31268 116-202) (P31268 116-202): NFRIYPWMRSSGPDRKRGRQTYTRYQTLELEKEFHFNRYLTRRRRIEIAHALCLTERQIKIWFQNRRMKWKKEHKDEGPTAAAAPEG
# [12] = molecular target: HOXA7 (Homo sapiens, UniProt P31268 116-202, W177C)
# Chain of HOXA7 (Homo sapiens, UniProt P31268 116-202, W177C) (P31268 116-202 W177C): as the sequence (P31268 116-202) above, with W62C counted along it
# [13] = molecular target: ALX4 (Homo sapiens, UniProt Q9H161 200-286)
# Chain of ALX4 (Homo sapiens, UniProt Q9H161 200-286) (Q9H161 200-286): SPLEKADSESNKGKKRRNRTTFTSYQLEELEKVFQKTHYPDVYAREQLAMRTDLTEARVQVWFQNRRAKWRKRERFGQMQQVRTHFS
# [14] = molecular target: ALX4 (Homo sapiens, UniProt Q9H161 200-286, Q225E)
# Chain of ALX4 (Homo sapiens, UniProt Q9H161 200-286, Q225E) (Q9H161 200-286 Q225E): as the sequence (Q9H161 200-286) above, with Q26E counted along it
# [15] = molecular target: HOXC9 (Homo sapiens, UniProt P31274 178-260, K195R)
# Chain of HOXC9 (Homo sapiens, UniProt P31274 178-260, K195R) (P31274 178-260 K195R): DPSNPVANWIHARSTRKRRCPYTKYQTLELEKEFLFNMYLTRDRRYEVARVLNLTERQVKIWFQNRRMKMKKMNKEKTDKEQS
# [16] = molecular target: HOXC9 (Homo sapiens, UniProt P31274 178-260)
# Chain of HOXC9 (Homo sapiens, UniProt P31274 178-260) (P31274 178-260): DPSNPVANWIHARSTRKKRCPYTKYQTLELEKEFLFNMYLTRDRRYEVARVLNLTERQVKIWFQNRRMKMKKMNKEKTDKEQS
# [17] = molecular target: HOXC9 (Homo sapiens, UniProt P31274 178-260, R193K)
# Chain of HOXC9 (Homo sapiens, UniProt P31274 178-260, R193K) (P31274 178-260 R193K): as the sequence (P31274 178-260) above, with R16K counted along it
# [18] = molecular target: HOXC9 (Homo sapiens, UniProt P31274 178-260, R222W)
# Chain of HOXC9 (Homo sapiens, UniProt P31274 178-260, R222W) (P31274 178-260 R222W): as the sequence (P31274 178-260) above, with R45W counted along it
# [19] = molecular target: T2, NKX2-6 (Homo sapiens, UniProt A6NCS4 118-204)
# T2 sequence: T1 sequence with C33R
# [20] = molecular target: T3, NKX2-6 (Homo sapiens, UniProt A6NCS4 118-204, F151L)
# T3 sequence: T1 sequence with C33R, F34L
# Chain of PROP1 (Homo sapiens, UniProt O75360 56-141, R99H) (O75360 56-141 R99H): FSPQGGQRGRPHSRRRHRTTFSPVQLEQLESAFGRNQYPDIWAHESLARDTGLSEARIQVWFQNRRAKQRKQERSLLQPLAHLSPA
# Chain of PROP1 (Homo sapiens, UniProt O75360 56-141) (O75360 56-141): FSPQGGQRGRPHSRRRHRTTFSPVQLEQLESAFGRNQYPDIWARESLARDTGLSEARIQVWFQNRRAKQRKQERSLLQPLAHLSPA
sequence,measurement,setting,value
GCAGGCCC,binding signal,[1],"7.9 upbm affinity estimate (log intensity, higher = more binding, comparable within an allelic series)"
CCGCAGCC,binding signal,[2],"6.67 upbm affinity estimate (log intensity, higher = more binding, comparable within an allelic series)"
same,binding signal,[3],"6.75 upbm affinity estimate (log intensity, higher = more binding, comparable within an allelic series)"
same,binding signal,[4],"6.52 upbm affinity estimate (log intensity, higher = more binding, comparable within an allelic series)"
CTGCCGGC,binding signal,[5],"10.4 upbm affinity estimate (log intensity, higher = more binding, comparable within an allelic series)"
same,binding signal,[6],"10.3 upbm affinity estimate (log intensity, higher = more binding, comparable within an allelic series)"
CGCTACCG,binding signal,[7],"9.4 upbm affinity estimate (log intensity, higher = more binding, comparable within an allelic series)"
CGGGCCGC,binding signal,[8],"6.4 upbm affinity estimate (log intensity, higher = more binding, comparable within an allelic series)"
same,binding signal,[9],"6.44 upbm affinity estimate (log intensity, higher = more binding, comparable within an allelic series)"
same,binding signal,[10],"6.51 upbm affinity estimate (log intensity, higher = more binding, comparable within an allelic series)"
AGCGCAGG,binding signal,[11],"8.41 upbm affinity estimate (log intensity, higher = more binding, comparable within an allelic series)"
same,binding signal,[12],"8.31 upbm affinity estimate (log intensity, higher = more binding, comparable within an allelic series)"
CTGGCCCA,binding signal,[13],"8.03 upbm affinity estimate (log intensity, higher = more binding, comparable within an allelic series)"
same,binding signal,[14],"8 upbm affinity estimate (log intensity, higher = more binding, comparable within an allelic series)"
CCCAGCCG,binding signal,[15],"9.41 upbm affinity estimate (log intensity, higher = more binding, comparable within an allelic series)"
same,binding signal,[11],"8.28 upbm affinity estimate (log intensity, higher = more binding, comparable within an allelic series)"
same,binding signal,[16],"9.56 upbm affinity estimate (log intensity, higher = more binding, comparable within an allelic series)"
same,binding signal,[1],"8.01 upbm affinity estimate (log intensity, higher = more binding, comparable within an allelic series)"
same,binding signal,[17],"9.38 upbm affinity estimate (log intensity, higher = more binding, comparable within an allelic series)"
same,binding signal,[18],"9.62 upbm affinity estimate (log intensity, higher = more binding, comparable within an allelic series)"
same,binding signal,[12],"8.32 upbm affinity estimate (log intensity, higher = more binding, comparable within an allelic series)"
CGCTGCGC,binding signal,[19],"9.4 upbm affinity estimate (log intensity, higher = more binding, comparable within an allelic series)"
same,binding signal,[20],"9.26 upbm affinity estimate (log intensity, higher = more binding, comparable within an allelic series)"
CGGCCTGC,binding signal,[11],"8.37 upbm affinity estimate (log intensity, higher = more binding, comparable within an allelic series)"
same,binding signal,[1],"7.72 upbm affinity estimate (log intensity, higher = more binding, comparable within an allelic series)"
same,binding signal,[12],"8.26 upbm affinity estimate (log intensity, higher = more binding, comparable within an allelic series)"
CCCCGGGG,binding signal,[13],"8.16 upbm affinity estimate (log intensity, higher = more binding, comparable within an allelic series)"
same,binding signal,[14],"8.02 upbm affinity estimate (log intensity, higher = more binding, comparable within an allelic series)"
same,binding signal,[19],"9.57 upbm affinity estimate (log intensity, higher = more binding, comparable within an allelic series)"
same,binding signal,[20],"9.2 upbm affinity estimate (log intensity, higher = more binding, comparable within an allelic series)"
CAGGCCCG,binding signal,[13],"8 upbm affinity estimate (log intensity, higher = more binding, comparable within an allelic series)"
same,binding signal,[14],"7.92 upbm affinity estimate (log intensity, higher = more binding, comparable within an allelic series)"
same,binding signal,[8],"6.27 upbm affinity estimate (log intensity, higher = more binding, comparable within an allelic series)"
same,binding signal,[9],"6.24 upbm affinity estimate (log intensity, higher = more binding, comparable within an allelic series)"
same,binding signal,[10],"6.21 upbm affinity estimate (log intensity, higher = more binding, comparable within an allelic series)"
CGGCCACC,binding signal,[11],"8.41 upbm affinity estimate (log intensity, higher = more binding, comparable within an allelic series)"
same,binding signal,[12],"8.25 upbm affinity estimate (log intensity, higher = more binding, comparable within an allelic series)"
CCAGACGG,binding signal,[15],"9.56 upbm affinity estimate (log intensity, higher = more binding, comparable within an allelic series)"
same,binding signal,[16],"9.6 upbm affinity estimate (log intensity, higher = more binding, comparable within an allelic series)"
same,binding signal,[17],"9.51 upbm affinity estimate (log intensity, higher = more binding, comparable within an allelic series)"
same,binding signal,[18],"9.67 upbm affinity estimate (log intensity, higher = more binding, comparable within an allelic series)"
CAGCGCCG,binding signal,[7],"9.39 upbm affinity estimate (log intensity, higher = more binding, comparable within an allelic series)"
CCGGGCGC,binding signal,[15],"9.34 upbm affinity estimate (log intensity, higher = more binding, comparable within an allelic series)"
same,binding signal,[16],"9.51 upbm affinity estimate (log intensity, higher = more binding, comparable within an allelic series)"
same,binding signal,[17],"9.31 upbm affinity estimate (log intensity, higher = more binding, comparable within an allelic series)"
same,binding signal,[18],"9.66 upbm affinity estimate (log intensity, higher = more binding, comparable within an allelic series)"
CCCTAGGG,binding signal,[5],"10.6 upbm affinity estimate (log intensity, higher = more binding, comparable within an allelic series)"
same,binding signal,[6],"10.5 upbm affinity estimate (log intensity, higher = more binding, comparable within an allelic series)"
GGGGGGAC,binding signal,[15],"9.27 upbm affinity estimate (log intensity, higher = more binding, comparable within an allelic series)"
same,binding signal,[16],"9.04 upbm affinity estimate (log intensity, higher = more binding, comparable within an allelic series)"
same,binding signal,[17],"9.37 upbm affinity estimate (log intensity, higher = more binding, comparable within an allelic series)"
same,binding signal,[2],"6.32 upbm affinity estimate (log intensity, higher = more binding, comparable within an allelic series)"
same,binding signal,[3],"6.19 upbm affinity estimate (log intensity, higher = more binding, comparable within an allelic series)"
same,binding signal,[18],"9.31 upbm affinity estimate (log intensity, higher = more binding, comparable within an allelic series)"
same,binding signal,[4],"5.57 upbm affinity estimate (log intensity, higher = more binding, comparable within an allelic series)"
CCCGGGAC,binding signal,[7],"9.29 upbm affinity estimate (log intensity, higher = more binding, comparable within an allelic series)"
AGCCGGCT,binding signal,[8],"6.54 upbm affinity estimate (log intensity, higher = more binding, comparable within an allelic series)"
same,binding signal,[9],"6.74 upbm affinity estimate (log intensity, higher = more binding, comparable within an allelic series)"
same,binding signal,[10],"6.76 upbm affinity estimate (log intensity, higher = more binding, comparable within an allelic series)"
GTCCGGAC,binding signal,[15],"9.77 upbm affinity estimate (log intensity, higher = more binding, comparable within an allelic series)"
same,binding signal,[16],"9.72 upbm affinity estimate (log intensity, higher = more binding, comparable within an allelic series)"
same,binding signal,[17],"9.8 upbm affinity estimate (log intensity, higher = more binding, comparable within an allelic series)"
same,binding signal,[2],"6.74 upbm affinity estimate (log intensity, higher = more binding, comparable within an allelic series)"
same,binding signal,[3],"6.64 upbm affinity estimate (log intensity, higher = more binding, comparable within an allelic series)"
same,binding signal,[18],"9.89 upbm affinity estimate (log intensity, higher = more binding, comparable within an allelic series)"
same,binding signal,[4],"6.7 upbm affinity estimate (log intensity, higher = more binding, comparable within an allelic series)"
GCACGCCC,binding signal,[11],"8.55 upbm affinity estimate (log intensity, higher = more binding, comparable within an allelic series)"
same,binding signal,[12],"8.44 upbm affinity estimate (log intensity, higher = more binding, comparable within an allelic series)"
CCCCAGCG,binding signal,[5],"10.5 upbm affinity estimate (log intensity, higher = more binding, comparable within an allelic series)"
same,binding signal,[6],"10.6 upbm affinity estimate (log intensity, higher = more binding, comparable within an allelic series)"
GCGCTGCC,binding signal,[1],"8 upbm affinity estimate (log intensity, higher = more binding, comparable within an allelic series)"
CCGCCAGC,binding signal,[19],"8.92 upbm affinity estimate (log intensity, higher = more binding, comparable within an allelic series)"
same,binding signal,[20],"9.24 upbm affinity estimate (log intensity, higher = more binding, comparable within an allelic series)"
AGCTCCGC,binding signal,[19],"9.07 upbm affinity estimate (log intensity, higher = more binding, comparable within an allelic series)"
same,binding signal,[20],"9.27 upbm affinity estimate (log intensity, higher = more binding, comparable within an allelic series)"
CGCAGCGC,binding signal,[2],"6.83 upbm affinity estimate (log intensity, higher = more binding, comparable within an allelic series)"
same,binding signal,[3],"6.82 upbm affinity estimate (log intensity, higher = more binding, comparable within an allelic series)"
same,binding signal,[4],"6.74 upbm affinity estimate (log intensity, higher = more binding, comparable within an allelic series)"
